# Measurements: PubChem BioAssay (NCI)
# This is part of a sample that, as a whole, favours compounds with a hit. Of some 83,000 tested, about 20% had one in any assay.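 Testing used 96-well plates and a 48-hour single-concentration exposure. Example: -40 means 40% of the starting cells died.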 A number with no mark means an inactive call. Activity calls are given as the source filed them. Rule for the calls: active = growth percent below 10; inactive = the rest.
# Key:
# Assay in all cases: NCI-60 one-dose screen, 48 h (100 = growth as untreated, 0 = no growth, -100 = all killed)
# Conditions in all cases: 10 µM unless noted
# T-47D breast = tested on: T-47D breast
# BT-549 breast = tested on: BT-549 breast
# MDA-MB-435 melanoma = tested on: MDA-MB-435 melanoma
# MCF7 breast = tested on: MCF7 breast
# HCT-116 colon = tested on: HCT-116 colon
# HCC-2998 colon = tested on: HCC-2998 colon
# KM12 colon = tested on: KM12 colon
# MDA-MB-468 breast = tested on: MDA-MB-468 breast
# SW-620 colon = tested on: SW-620 colon
SMILES,growth (T-47D breast),growth (BT-549 breast),growth (MDA-MB-435 melanoma),growth (MCF7 breast),growth (HCT-116 colon),growth (HCC-2998 colon),growth (KM12 colon),growth (MDA-MB-468 breast),growth (SW-620 colon)
N#Cc1c(-c2ccc(Br)cc2)nc2n[nH]c(-c3ccc(Br)cc3)c2c1-c1ccc(C(F)(F)F)cc1,3.49% (active),11.3%,3.09% (active),5.3% (active),6.76% (active),21.8%,10.9%,-4.16% (active),
Cn1nc(C(F)(F)F)cc1-c1cc(Cl)c(COc2ccc(Cl)cc2)c(-c2ccc(Cl)c(C(F)(F)F)c2)c1O,13.1%,-51.6% (active),-34.4% (active),-14.3% (active),-62.2% (active),-33.1% (active),-19.1% (active),-23.9% (active),
N#Cc1c(-c2cccc3ccccc23)cc(-c2cccc(OCC(=O)O)c2)[nH]c1=O,105%,114%,101%,96.1%,103%,110%,103%,98.7%,
C#C[C@]1(O)CC[C@H]2[C@@H]3CC=C4c5sc(-c6ccc([N+](=O)[O-])cc6)nc5CC[C@]4(C)[C@H]3CC[C@@]21C,24.9%,36.8%,26.7%,0.614% (active),0.46% (active),-49.2% (active),-27.1% (active),-17.8% (active),
Cc1ccc2c(N)c(C(=O)Nc3ccc(OC(F)(F)F)cc3)sc2n1,27.3%,86.8%,68.9%,39.4%,58.8%,90.9%,66.5%,15.9%,
C(=C\c1cc(/C=C/c2ccccc2)c2ccccc2n1)/c1ccccc1,78.3%,126%,84.8%,37.3%,17.3%,101%,95.6%,107%,
CSc1ccccc1NC(=O)c1ccc2nnn(/C(C#N)=C/c3ccccn3)c2c1,-73.2% (active),-99.5% (active),-55.8% (active),-81.4% (active),-96.5% (active),-97.8% (active),-66.9% (active),-92% (active),
COc1cc(CNC(=O)/C=C/c2ccc3c(c2)OCO3)ccc1OCc1cn(-c2cccc(C(F)(F)F)c2)nn1,17.1%,-10.7% (active),39.9%,12.2%,-25.3% (active),8.65% (active),48.8%,-21.4% (active),
O=C(/C=C/c1ccc(-c2ccccc2)cc1)c1nc2ccccc2n1Cc1ccc(F)cc1,18.3%,27.5%,15.6%,14.7%,13.8%,31.5%,49.4%,25.8%,
O=C(N/N=C/c1ccc(-c2ccc(O)cc2)s1)c1[nH]c2ccc(Br)cc2c1-c1ccccc1,12.4%,-12.1% (active),2.37% (active),6.81% (active),1.35% (active),7.81% (active),7.71% (active),5.96% (active),
CC(=O)Nc1cccc(Nc2nc(NCc3ccccc3)c3ccccc3n2)c1,-60.1% (active),-86.8% (active),-92.8% (active),-77.2% (active),-74.7% (active),-98.8% (active),-66% (active),-93.7% (active),
COc1ccc2[nH]cc(-c3nnc(N)nc3-c3cn(C)c4ncc(Br)cc34)c2c1,62.5%,64.1%,81.9%,68.7%,79.6%,80.2%,75.5%,42.9%,
C=C1CC[C@@H]2[C@]3(C)COC(c4cn[nH]c4-c4ccc(OC)cc4)O[C@@H]3CC[C@@]2(C)[C@@H]1C/C=C1/C(=O)OCC1O (stereo partly specified),6.85% (active),-32.9% (active),-52.2% (active),2.05% (active),-19% (active),-24.2% (active),-5.21% (active),-7.84% (active),
COc1ccc(C(=O)/C=C/c2cccc(Cl)c2)cc1S(N)(=O)=O,-53.8% (active),,14%,-67% (active),-64.2% (active),1.16% (active),-57.9% (active),-53.8% (active),-19.9% (active)
Cc1c(C(=O)NNC(=O)c2ccc(Cl)cc2)nnn1-c1ccc(Cl)cc1,89.9%,94.1%,98.5%,81.2%,85.3%,109%,101%,89.4%,
CN1CCc2c(sc3ncnc(N/N=C/c4ccc(Cl)cc4Cl)c23)C1,76.9%,-40.2% (active),-23.7% (active),3.77% (active),-64.1% (active),24.1%,24.8%,-67.5% (active),
Clc1ccc(-c2ccc(OCCCN3CCN(c4ccncc4)CC3)cc2)cc1,15.6%,75.4%,33.5%,-1.15% (active),-28.8% (active),21.2%,61.4%,-9.68% (active),
COc1ccc(C(=O)/C=C/c2ccccc2Br)cc1S(N)(=O)=O,-5.31% (active),,23.4%,-70.5% (active),-97% (active),-65.6% (active),-71% (active),,-45.7% (active)
COc1cc(-c2cc(-c3cccc(OCC(=O)O)c3)[nH]c(=O)c2C#N)cc(OC)c1OC,103%,100%,106%,97.1%,92.8%,110%,105%,96.7%,
O=C(O)c1cccc(-c2ccc(/C=N/NC(=O)c3[nH]c4ccc(Br)cc4c3-c3ccccc3)s2)c1,54.5%,49.3%,10.4%,13.7%,31.5%,49.9%,21.6%,15.7%,
O=C(NN1C(=O)/C(=C/C=C/c2ccc([N+](=O)[O-])o2)SC1=S)c1cccc(O)c1,-44.1% (active),-96% (active),-93.3% (active),-61.9% (active),-77.1% (active),-94.8% (active),-92.6% (active),-73.4% (active),
CC(C)c1ccc2c(N)c(C(=O)Nc3cccc(C(F)(F)F)c3)sc2n1,51.8%,112%,82.5%,70.3%,81.4%,73.1%,43.2%,13.2%,
O=C(Cn1c(/C=C/c2ccccc2)nc2ccccc2c1=O)Nc1ccc(Cl)cc1,-11.5% (active),89%,85.2%,,30.4%,99.2%,84.3%,57.3%,
C=Cn1cc(C(=O)O)c(=O)c2cc(F)c(N3CCN(c4nccc(-c5nccs5)n4)CC3)cc21,-1.23% (active),-49.1% (active),-38% (active),0.211% (active),-33.8% (active),-62.1% (active),-15% (active),-61.9% (active),
Cc1nc(Nc2ncc(C(=O)Nc3c(C)cccc3Cl)s2)cc(N2CCN(CCCNC(=O)COc3ccc(C4CCC(=O)NC4=O)cc3)CC2)n1 (stereo unspecified),64.1%,68.5%,81%,,42.2%,114%,82%,-23.4% (active),
Cn1cc(-c2cc3nc(-c4cn(C)c5ncc(Br)cc45)cc(N)n3n2)c2cc(Cl)ccc21,-62% (active),-78.8% (active),-88.4% (active),,-89.3% (active),-99.1% (active),-58.5% (active),-88.5% (active),
Nc1cc2ccccc2c(=O)n1NC(=O)c1ccc(I)cc1,101%,108%,100%,93.2%,98%,114%,103%,98.9%,
COc1ccc(-c2nnc3ccc(N/N=C/c4ccc(C)cc4)nn23)cc1,76%,,64.7%,57.2%,78.8%,79.1%,68.1%,,92.1%
COc1c(F)ccc(C(=O)Nc2ccc3nc(NC(=O)C4CCCN(S(=O)(=O)c5ccc(C(F)(F)F)cc5)C4)sc3c2)c1F (stereo unspecified),59.7%,68.7%,94.2%,,63.4%,99.2%,75.2%,104%,
